Results reported in PubChem BioAssay (Tox21).
Results filed as inconclusive are left out. A number with no mark means an inactive call. The source made the active and inactive calls. Calls come from the whole dose curve; as a rule, active = well fitted cell-killing curve with a large enough effect in the repeat runs; inconclusive = weak or mixed curves, or effect the other way; inactive = flat fitted curve, though single readings scatter.

Assay: Human pregnane X receptor (PXR) small molecule agonists, qHTS cell viability counter screen (AID 1346977); note: nearly all actives have a fitted effect of over 50% in size
Conditions: PXR-Luc HepG2 viability, CellTiter-Fluor, 24 h; series mostly up to 92.4 µM; activity change, negative = cytotoxicity: at the top concentration
From the text: U.S. Tox21 Program National Center for Advancing Translational Sciences [NCATS] NIH Chemical Genomics Center [NCGC] U.S. Environmental Protection Agency [EPA] National Institutes of Environmental Health Sciences [NIEHS] National Toxicology Program [NTP] U.S. Food and Drug Administration [FDA] Tox21 Assay Overview: The human pregnane X receptor (hPXR) regulates the expression of several drug metabolizing enzymes and induction of these proteins is a major mechanism for developing drug resistance in cancer. One such key enzyme catalyzing the drug metabolism is cytochrome P450 3A4 (CYP3A4). Changes in CYP3A4 expression affect drug metabolism, thereby reducing the therapeutic efficacy and altering toxicological response to a drug and which finally causes adverse drug interaction. To screen Tox21 libraries for compounds that activate hPXR-mediated CYP3A4 gene expression, PXR-Luc HepG2 cells were used. Also cytotoxicity of the compounds was tested in parallel by measuring the cell viability using CellTiter-Fluor assay system in the same wells.
Tox21 Assay Protocol Summary: PXR-Luc HepG2 cells were dispensed at 2,000 per well in 5uL of assay medium containing 5% charcoal-stripped FBS into white solid bottom 1536-well plates (Corning Life Sciences, Corning, NY) using a Multidrop Combi (Thermo Scientific, Waltham, MA) dispenser. The assay plates were incubated at 37 C and 5% CO2 for 5hr, and then 23nL of compounds dissolved in DMSO and positive control were transferred using a Pintool station (Wako, San Diego, CA). The assay plates were incubated at 37C and 5% CO2 for 24hr. For cytotoxicity read, after 23hr incubation at 37C, 1uL CellTiter-Fluor reagent (Promega Corporation, Madison, WI) was added to each well of the assay plates using Flying Reagent Dispenser (FRD, Aurora Discovery, San Diego, CA). After 1hr incubation at 37C and 5% CO2, the fluorescence signal was quantified using a ViewLux plate reader (PerkinElmer, Shelton, CT).
% is set by controls: 0 for no effect and ±100 for the full control effect; potency is the fitted concentration of half-maximal effect.

| Structure (SMILES) | activity change, negative = cytotoxicity | Potency |
| --- | --- | --- |
| CCCCCCCCCCCCCCCCI | 1.52% [at 19 µM] |  |
| CCCCCCCC/C=C\CCCCCCCC(=O)OC[C@@H](O)[C@H]1OC[C@H](O)[C@H]1O | 19% |  |
| O=S1(=O)CCCC1 | 7.19% |  |
| O=C1c2ccccc2-c2ccccc21 | 1.72% |  |
| NC(=O)NNC(N)=O | 3.47% |  |
| Cc1ccccc1C | 12.1% |  |
| COC(/C=C(\C)CCC=C(C)C)OC | 11% |  |
| CN(C)CCCNCCC#N | 4.14% |  |
| CC(C)C(=O)c1ccccc1 | 9.95% |  |
| Nc1ccc(S(=O)(=O)Nc2ccccn2)cc1 | 1.87% [at 42.5 µM] |  |
| CCCCCCCCCCCCCCCCCCN(C)C | -0.582% [at 42.5 µM] |  |
| CC(=O)Nc1ccc(C)cc1 | -2.56% |  |
| C=COCCOCCOC=C | 0.759% |  |
| Nc1cc(S(=O)(=O)O)ccc1S(=O)(=O)O | 10.8% |  |
| CCCCCCCCCCCCC | 0.324% |  |
| CC(=O)OCC(=O)[C@@]1(O)[C@H](OC(C)=O)C[C@H]2[C@@H]3CCC4=CC(=O)C=C[C@]4(C)[C@@]3(F)[C@@H](O)C[C@@]21C | 13.4% [at 42.5 µM] |  |
| CCOC(=O)C(C)(C)C | 0.359% |  |
| CC(C)COC(=O)/C=C/c1ccccc1 | -1.25% |  |
| CCCOC(=O)CCCCC(=O)OCCC | 12.2% |  |
| Cc1c(C(C)C)c(=O)n(-c2ccccc2)n1C | 0.448% [at 42.5 µM] |  |

| Structure (SMILES) | activity change, negative = cytotoxicity | Potency |
| --- | --- | --- |
| Cc1nc(C)nc(N2C[C@@H](C)N(c3ccnc([C@@H](C)O)n3)[C@@H](C)C2)n1 | -12.9% [at 42.5 µM] |  |
| Cc1cc(C)cc([N+](=O)[O-])c1 | 6.09% |  |
| COCC(=O)Nc1c(I)c(C(=O)NCC(O)CO)c(I)c(C(=O)N(C)CC(O)CO)c1I (stereo not given) | 6.3% [at 42.5 µM] |  |
| CC(=O)OC[C@H]1O[C@@H](OC(C)=O)[C@H](OC(C)=O)[C@@H]1OC(C)=O | 15% [at 42.5 µM] |  |
| CCCCOC(=O)C(=O)OCCCC | 8.12% |  |
| C=CCOc1cc(Cl)ccc1C(=O)NCCN(CC)CC | -18.5% [at 42.5 µM] |  |
| CC(=O)c1ccc2c(c1)CCCC2 | 3.16% |  |
| C=CCOCC(CO)(COCC=C)COCC=C | 4.28% [at 42.5 µM] |  |
| CCCCCC(=O)OCC | 6.49% |  |
| C=C(C)C(=O)OCCCCCCOC(=O)C(=C)C | 11.1% |  |
| Cc1oc(=O)oc1CN1CCN(c2cc3c(cc2F)c(=O)c(C(=O)O)c2n3C(C)S2)CC1 (stereo not given) | -9% [at 42.5 µM] |  |
| COc1cc([N+](=O)[O-])ccc1N |  | 61.1 µM (active) |
| CC(CC(=O)O)CC(C)(C)C (stereo not given) | 11% |  |
| CCC(O)C(C)(C)C (stereo not given) | -9.45% |  |
| CCOC(=O)CC#N | 0.238% |  |
| CC(=O)OC(C)(C)Cc1ccccc1 | 5.89% |  |
| C[C@H](CCC(=O)NCC(=O)O)[C@H]1CC[C@H]2[C@@H]3[C@H](O)C[C@@H]4C[C@H](O)CC[C@]4(C)[C@H]3C[C@H](O)[C@]12C | 8.59% |  |
| NS(=O)(=O)c1cc2c(cc1Cl)NC(C(Cl)Cl)NS2(=O)=O (stereo not given) | 0.641% [at 42.5 µM] |  |
| CC(=O)c1ccc(OCC(=O)N2CCCCC2)cc1 | 2.16% [at 42.5 µM] |  |
| NS(=O)(=O)c1ccccc1OC(F)(F)F | 8.06% |  |
